The nature of this test: small-molecule binders of probe aInhba, primary screen, biochemical, small-molecule microarray, 635/667 nm fluorescence (AID 1148).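 Note: score merges 667nm spot fluorescence with signal-to-noise for antibody binding to printed compounds.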 The following applies: higher = more signal.
Turning to `C[N+](C)(C)CCCCNC(=O)[C@H]1C[C@H]2C(=O)N3CCC[C@H]3C(=O)N2[C@H]1c1ccc(O)cc1`, the composite z-score is -0.164. For the compound `O=S(=O)(NCCCO)c1ccc(Br)cc1`, the composite z-score was -0.024. For the compound `Cc1ccc(S(=O)(=O)N2CC(C(=O)O)=CCC2c2ccccc2)cc1` (configuration not stated), the composite z-score was -0.128. On to `C=CCOC(=O)[C@H]1[C@@H]2C(=O)O[C@@H](c3ccccc3)[C@@H](c3ccccc3)N2[C@@H](c2ccc(OCCOC(=O)[C@@H]3C[C@@H]4C(=O)NCC(=O)N4[C@@H]3c3ccc(O)cc3)cc2)[C@]12C(=O)Nc1ccc(I)cc12`, for which the composite z-score was -0.125. Regarding `CC(=O)NCCCC[C@@H]1NC(=O)[C@@H]2C[C@H](C(=O)NCCCCCC[N+](C)(C)C)[C@H](c3cccc(OCCO)c3)N2C1=O`, the composite z-score was -0.0425. As for `C/C=C/[C@H](CCn1cc([C@H](O)c2ccccc2)nn1)[Si](C)(C)c1ccc(OC)cc1`, the composite z-score was -0.263. The result for `CCCNC(=O)[C@@]1(C)c2ccccc2C(=O)N(Cc2cc(C(F)(F)F)cc(C(F)(F)F)c2)[C@H]1c1ccc(CO)cc1` reads -0.128; that for `C=C(CCCC)/C(=C/C[C@H](OC(C)=O)c1ccc(CO)o1)c1cc(C(=O)OC)ccc1OC`, 0.0622. Then `C=CCCN(CC#C[C@H]1Oc2ccccc2S(=O)(=O)N2CCC[C@@H]12)S(=O)(=O)c1ccc(C)cc1`, with -0.0471. The result for `CN1C(=O)C2C=CC(C(O)C(c3ccccc3)c3ccccc3)N(Nc3ccccc3)C2C1=O` (configuration not stated) reads 0.0857; that for `O=C1OCCC/C=C\[C@H]2OC34C=CCN(CCN5CCOCC5)C(=O)[C@H]3N(CCO)C(=O)[C@@H]4C12` (some centres not stated), -0.203. For `COCCOC(=O)N1C(=O)[C@@]2(c3cc(C#CC4(O)CCCCCC4)ccc31)[C@H](c1ccc(O)cc1)N1[C@H](c3ccccc3)[C@H](c3ccccc3)OC(=O)[C@H]1[C@@H]2C(=O)N1CCc2cc(OC)c(OC)cc2C1`, the composite z-score is -0.176.

(Values after PubChem BioAssay.)
